Bioassay records deposited in PubChem BioAssay by National Center for Advancing Translational Sciences (NCATS).
MCF10A rereplic: DNA re-replication induction in MCF 10a cells. MCF 10A DNA re-replication, Hoechst nuclear intensity, 48 h. Potency, µM (series often up to 46.1 µM), without a hit: top-dose activity, positive = re-replication, hits mostly activators. hit rate 2.9% among 350,000; further: % of control where 0% means no effect; nearly all actives have a fitted effect of over 50% in size
KB-3-1 cytotox: KB-3-1 parental cell cytotoxicity | KB-3-1 viability, CellTiter-Glo ATP luminescence, 72 h | Potency, µM (series often up to 46.1 µM), usual class: cytotoxic | hit rate 1.4% among 400,000 | AID 1347075; further: on the % scale 0 is the no-effect control and ±100 the full control effect; nearly all actives have a fitted effect of over 60% in size
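KB-3-1 parental drug-naive adenocarcinoma cells in DMEM/10% FBS, incubated 72 h at 37 C with pin-transferred compounds across a concentration series. Viability by CellTiter-Glo luminescence; concentration-response curves fitted after normalization.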
ELG1 DNA repair: blocks ELG1-dependent DNA repair in HEK293T cells; HEK293T ELG1-luciferase reporter, luminescence, 16 h; DNA damage induced by 5-fluorouridine; hit rate 2.3% among 330,000; Potency, µM (top dose mostly 46.1 µM), for the others: at the top dose activity change, negative = inhibition, hits mostly inhibitors; further: on the % scale 0 is the no-effect control and ±100 the full control effect; nearly all actives have a fitted effect of over 55% in size
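In this reporter screen, reduction of luminescence relative to DMSO vehicle indicated activity. Compounds and 5-fluorouridine were added together to 2,000 cells per well, incubated for 16 hr at 37 °C, then developed with ONE-Glo.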
KB-V1 cytotox: KB-V1 MDR subline cytotoxicity; KB-V1 MDR cells viability, CellTiter-Glo, 72 h; Potency, µM (series often up to 46.1 µM), most hits filed as cytotoxic; hit rate 3.4% among 400,000; AID 1347076; further: on the % scale 0 is the no-effect control and ±100 the full control effect; nearly all actives have a fitted effect of over 60% in size
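KB-V1 cells (P-gp-expressing MDR subline of KB-3-1) in phenol-red-free DMEM with 10% FBS were exposed to library compounds over a concentration series for 72 h at 37 degrees C. Viability read by CellTiter-Glo luminescence; concentration-effect curves fitted after normalization.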
SW480 rereplic: inducers of DNA re-replication in SW480 colon cancer cells. SW480 DNA re-replication, Hoechst DNA content imaging, 48 h. hit rate 1.8% among 340,000. Potency, µM (doses to about 46.1 µM), without a hit: at the highest dose re-replication activation, hits mostly activators; further: % of control where 0% means no effect; nearly all actives have a fitted effect of over 55% in size
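250 cells/well; 23 nL cpd via pin tool; 48 hr, 37 C, 5% CO2; Hoechst 40 min; imager read of total nuclear intensity, ex 405/em 500-530 nm.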
Active calls of the source: *; i = inactive; u = inconclusive; x = no result shown; [ ] = another dose, or the depositor's remark. In the library only some 8.1% were active in any assay of this set; here they are far more common. The call rests on the fitted dose curve; in most records, active means well fitted curve in the direction sought with a large enough effect; inconclusive means small, poorly fitted or top-dose-only effect, or another doubt; inactive means no such curve, though single readings can be large; an effect the other way counts as inactive or inconclusive. Potency means the concentration at half of the fitted maximal effect.

SMILES	MCF10A rereplic	KB-3-1 cytotox	ELG1 DNA repair	KB-V1 cytotox	SW480 rereplic
OCCN=C1CCCc2c1[nH]c1ccc(Br)cc21	21%	1µM*	-1%	0.33µM*	-2%[9.22 µM]
CC(=O)Nc1ccc(C=NNc2ccc([N+](=O)[O-])cc2S(=O)(=O)Nc2ccccc2C(=O)O)cc1	21µM*	i	u	i	148%
Cc1ccc(NC(=O)c2ccc(F)c(S(=O)(=O)N3CCOCC3)c2)cc1F	2%	i	-13%	3.7µM*	2%
COc1ccccc1CCN1CCCC(CN(C)Cc2ccc(OCCO)cc2)C1 (stereo not given)	21µM*	i	-2%	i	u
Cn1c(=O)oc2cc(S(=O)(=O)CCC(=O)NCc3ccc(Cl)cc3)ccc21	x	i	x	i	x
N#Cc1ccc(CSc2nc3c(c(=O)[nH]2)CCC3)cc1	x	i	x	i	x
CCCC(=O)Nc1ccc2c(c1)nc(CCN1CCC(C)CC1)n2C	x	i	x	i	x
COc1cccc(-c2cc(C(=O)N3CC4(C)CC3CC(C)(C)C4)no2)c1 (stereo not given)	u	i	u	15µM*	0%
CCc1ccc(NC(=O)C[n+]2cc(-c3ccc(C)cc3)n3c2CCC3)cc1	4%	u	12µM*	i	-7%
CCc1c(C)nc2ncnn2c1N1CCC(C(=O)N2CCN(c3ccccc3)CC2)CC1	x	x	-11%	x	x
CCOC(=O)C1CCN(C(=O)C2CCCN2S(=O)(=O)c2ccc(Cl)cc2)CC1 (stereo not given)	-4%	i	8%	i	-9%
Cc1cccc(Nc2c3c(nc4ccccc24)CCC3)c1	-9%	u	21µM*	u	-53%
C=CC(=O)N1CCC[C@@H](n2nc(-c3ccc(Oc4ccccc4)cc3)c3c(N)ncnc32)C1	x	u	x	22µM*	x
CC(=O)Cc1nsc(NC(=O)c2ccc(-c3ccc(Cl)c(Cl)c3)o2)n1	u	i	5%	i	-5%
OC(CNCCC1C=Nc2ccccc21)Cn1c2ccc(Cl)cc2c2cc(Cl)ccc21 (stereo not given)	5.2µM*	u	u	u	u
Cc1ccc(NC(=O)COc2ccc(Br)cc2CO)cc1S(=O)(=O)N1CCOCC1	25%	i	21µM*	i	-14%
O=C1COc2ccc(-c3csc(-c4ccc(F)cc4)n3)cc2N1	x	i	x	i	x
C/C=C/COC(=O)c1[nH]c2c(c1C)C(=O)CC(c1ccco1)C2 (stereo not given)	u	i	-2%	i	u
Nc1c(C(=O)NCc2ccco2)c2nc3ccccc3nc2n1CCc1ccc(F)cc1	u	i	u	16µM*	5.8µM*
CCOc1ccc(N(CC(=O)NCc2ccc(F)cc2)C(=O)c2ccco2)cc1	8%	i	3%	16µM*	-2%
O=C1c2ccccc2-c2c1c1ccccc1c(=O)n2CCO	u	i	x	18µM*	24%
Cc1nc2c(c3c1[nH]c1ccccc13)C(O)CC(C)(C)C2 (stereo not given)	18µM*	u	u	16µM*	u
COc1ccc(N2CCOCC2)c(NC(=O)COc2cccc(C)c2C)c1	u	i	3%	u	0%
Clc1cccc(-c2ccc(CNCCSc3nnnn3-c3ccccc3)o2)c1	x	i	x	i	x
CCOC(=O)N1N=C(CC)CC1(O)C(F)(F)F (stereo not given)	17%	i	10%	u	-3%
SMILES	MCF10A rereplic	KB-3-1 cytotox	ELG1 DNA repair	KB-V1 cytotox	SW480 rereplic
Cc1cccc(C(=O)Nc2sc3c(c2C(=O)O)CCC3)c1	-5%	u	u	i	-12%
C/C(=N\NC(=O)c1nnn(-c2nonc2N)c1CN(C)c1ccccc1)c1ccccc1O	u	6.5µM*	u	i	3.3µM*
CC(=O)Nc1cccc(-c2ccnc3c2CC(C(=O)NCc2ccc(F)c(F)c2)O3)c1 (stereo not given)	x	7.3µM*	x	u	x
CS(=O)(=O)c1ccc(Sc2nc3ccccc3s2)c([N+](=O)[O-])c1	u	i	u	u	7.3µM*
Cc1cccc(N=C2NC(=O)/C(=C/c3cccn3C)S2)c1	u	u	-1%	5.8µM*	u
COc1ccc(C2Nc3ccccc3C(=O)N2NC(C)=O)c(OC)c1 (stereo not given)	-3%	i	1%	i	27%
COc1cc(/C=N/NC(=O)c2ccc(C)nc2)cc([N+](=O)[O-])c1O	3%	i	-14%	i	-8%
CCS(=O)(=O)Nc1cccc(-c2nc3cccnc3s2)c1	-3%	i	u	i	-1%
